Assay results as given in the supplement of paper PMC7695840.

Assays:
[1] = tested on: Staphylococcus aureus MW2 delta-mecA (mecA-); assay: normalized GFP fluorescence (growth of mecA- strain) (fraction of control range); higher = more growth of mecA- strain; conditions: compound concentration: 150 uM; cefoxitin: subinhibitory; fluorescent label: GFP
How it was run: (§1)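 Single-replicate 1536-well plates carried 150 μM compound (1.5% DMSO), onto which 5 µL/well of a 1:1 mix of pre-induced S. aureus MW2 cells was dispensed: gene-carrying cells tagged with DsRed and deletion cells tagged with GFP, in LB with a subinhibitory antibiotic dose set daily. Incubation ran 20 h at 37 °C, 90% humidity, unshaken, followed by DsRed (540/590) and GFP (485/520) reads. Per-plate scaling of each channel used single-strain control medians, and plates with high untreated ratios and rows with DsRed/GFP >10 were excluded.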

[2] = tested on: Staphylococcus aureus MW2 (mecA+); assay: normalized DsRed fluorescence (growth of mecA+ strain) (fraction of control range); higher = more growth of mecA+ strain; conditions: compound concentration: 150 uM; cefoxitin: subinhibitory; fluorescent label: DsRed
How it was run: as §1

## CN[C@@H]1[C@@H](O)[C@@H](O[C@@H]2[C@@H](O)[C@H](O[C@H]3OC(CN)=CC[C@H]3N)[C@@H](N)C[C@H]2N)OC[C@]1(C)O
[1]
  normalized GFP fluorescence: 0.511
[2]
  normalized DsRed fluorescence: 0.916

## CCCc1cc(C(N)=S)ccn1 [Protionamide (Prothionamide)]
[1]
  normalized GFP fluorescence: 0.749
[2]
  normalized DsRed fluorescence: 0.698

## C[C@]12C=CC(=O)N[C@@H]1CC[C@@H]1[C@@H]2CC[C@]2(C)[C@@H](C(=O)Nc3cc(C(F)(F)F)ccc3C(F)(F)F)CC[C@@H]12 [Dutasteride]
[1]
  normalized GFP fluorescence: 0.284
[2]
  normalized DsRed fluorescence: 0.52

## Cc1cnc(C(=O)NCCc2ccc(S(=O)(=O)NC(=O)NC3CCCCC3)cc2)cn1
[1]
  normalized GFP fluorescence: 0.553
[2]
  normalized DsRed fluorescence: 0.734

## OC(Cn1cncn1)(Cn1cncn1)c1ccc(F)cc1F
[1]
  normalized GFP fluorescence: 0.417
[2]
  normalized DsRed fluorescence: 0.746

## CCOC(=O)n1ccn(C)c1=S [Carbimazole]
[1]
  normalized GFP fluorescence: 0.708
[2]
  normalized DsRed fluorescence: 0.813

## CN1[C@@H]2CC[C@H]1C[C@@H](OC(=O)c1c[nH]c3ccccc13)C2 [Tropisetron]
[1]
  normalized GFP fluorescence: 0.528
[2]
  normalized DsRed fluorescence: 0.582

## CC(=O)O[C@H]1CC[C@@]2(C)C(=CC[C@@H]3[C@@H]2CC[C@]2(C)C(c4cccnc4)=CC[C@@H]32)C1 [Abiraterone Acetate (CB7630)]
[1]
  normalized GFP fluorescence: 0.278
[2]
  normalized DsRed fluorescence: 0.65

## CC(=O)Oc1cccc(O)c1
[1]
  normalized GFP fluorescence: 0.353
[2]
  normalized DsRed fluorescence: 0.584

## C=CC[N+]1([C@H]2C[C@H]3[C@@H]4CC[C@H]5C[C@H](O)[C@@H](N6CCOCC6)C[C@]5(C)[C@H]4CC[C@]3(C)[C@H]2OC(C)=O)CCCC1
[1]
  normalized GFP fluorescence: 0.279
[2]
  normalized DsRed fluorescence: 0.667

## C[n+]1ccccc1/C=N/O
[1]
  normalized GFP fluorescence: 0.332
[2]
  normalized DsRed fluorescence: 0.9

## Nc1nnc(-c2cccc(Cl)c2Cl)c(N)n1 [Lamotrigine]
[1]
  normalized GFP fluorescence: -0.0077
[2]
  normalized DsRed fluorescence: 1.04

## CCCCNc1ccc(C(=O)OCCN(C)C)cc1
[1]
  normalized GFP fluorescence: 0.243
[2]
  normalized DsRed fluorescence: 0.719

## CCCNCC(O)COc1ccccc1C(=O)CCc1ccccc1 (centres undefined)
[1]
  normalized GFP fluorescence: 0.19
[2]
  normalized DsRed fluorescence: 1.05

## C#C[C@]1(OC(C)=O)CC[C@H]2[C@@H]3CCC4=C[C@@H](OC(C)=O)CC[C@@H]4[C@H]3CC[C@@]21C
[1]
  normalized GFP fluorescence: 0.192
[2]
  normalized DsRed fluorescence: 0.568

## Cc1nc2n(c(=O)c1CCN1CCC(c3noc4cc(F)ccc34)CC1)CCCC2O (centres undefined)
[1]
  normalized GFP fluorescence: 0.379
[2]
  normalized DsRed fluorescence: 0.72

## OC[C@@H](O)[C@@H](O)[C@H](O)[C@@H](O)CO [Sorbitol (Glucitol)]
[1]
  normalized GFP fluorescence: 0.227
[2]
  normalized DsRed fluorescence: 1.15

## COC(=O)[C@@H]1[C@H]2C[C@H]3c4[nH]c5ccccc5c4CCN3C[C@@H]2CC[C@@H]1O
[1]
  normalized GFP fluorescence: 0.259
[2]
  normalized DsRed fluorescence: 0.809

## C[C@@H]1NC(=O)[C@@H](N)CNC(=O)[C@H](C2CCNC(=N)N2)NC(=O)/C(=C/NC(N)=O)NC(=O)[C@H](CNC(=O)CC(N)CCCN)NC1=O.N=C1NCCC([C@@H]2NC(=O)/C(=C/NC(N)=O)NC(=O)[C@H](CNC(=O)CC(N)CCCN)NC(=O)[C@H](CO)NC(=O)[C@@H](N)CNC2=O)N1 (some centres undefined)
[1]
  normalized GFP fluorescence: 0.494
[2]
  normalized DsRed fluorescence: 0.758

## Cc1nnc(NS(=O)(=O)c2ccc(N)cc2)s1
[1]
  normalized GFP fluorescence: 0.326
[2]
  normalized DsRed fluorescence: 1.88

## Cc1ccnc(NS(=O)(=O)c2ccc(N)cc2)n1
[1]
  normalized GFP fluorescence: 0.459
[2]
  normalized DsRed fluorescence: 0.528

## Nc1nc2c(ncn2COC(CO)CO)c(=O)[nH]1
[1]
  normalized GFP fluorescence: 0.466
[2]
  normalized DsRed fluorescence: 0.948

## O=c1[nH]cnc2c1ncn2[C@H]1CC[C@@H](CO)O1 [Didanosine (Videx)]
[1]
  normalized GFP fluorescence: 0.446
[2]
  normalized DsRed fluorescence: 0.652

## O=NN(CCCl)C(=O)NC1CCCCC1
[1]
  normalized GFP fluorescence: 0.569
[2]
  normalized DsRed fluorescence: 0.767

## CSCC[C@H](NC(=O)[C@H](Cc1c[nH]c2ccccc12)NC(=O)CCNC(=O)OC(C)(C)C)C(=O)N[C@@H](CC(=O)O)C(=O)N[C@@H](Cc1ccccc1)C(N)=O
[1]
  normalized GFP fluorescence: 0.461
[2]
  normalized DsRed fluorescence: 0.68

## Cc1c(OCC(F)(F)F)ccnc1C[S@@+]([O-])c1nc2ccccc2[nH]1
[1]
  normalized GFP fluorescence: 0.348
[2]
  normalized DsRed fluorescence: 0.452

## C[C@]12C=CC(=O)C=C1CC[C@@H]1[C@@H]2[C@@H](O)C[C@@]2(C)[C@H]1CC[C@]2(O)C(=O)COC(=O)CCC(=O)O
[1]
  normalized GFP fluorescence: 0.461
[2]
  normalized DsRed fluorescence: 1.04

## CN(C)CCOC(c1ccccc1)c1ccccc1
[1]
  normalized GFP fluorescence: 0.272
[2]
  normalized DsRed fluorescence: 0.789

## Cc1ccc(Nc2nccc(N(C)c3ccc4c(C)n(C)nc4c3)n2)cc1S(N)(=O)=O [Pazopanib]
[1]
  normalized GFP fluorescence: 0.64
[2]
  normalized DsRed fluorescence: 0.586

## CCN(C(=O)c1c(O)c2c(Cl)cccc2n(C)c1=O)c1ccccc1
[1]
  normalized GFP fluorescence: 0.0925
[2]
  normalized DsRed fluorescence: 0.805

## O=C(O)c1cc(-c2ccc(F)cc2F)ccc1O
[1]
  normalized GFP fluorescence: 0.0802
[2]
  normalized DsRed fluorescence: 0.298

## CCC(=O)O[C@]1(C(=O)CCl)[C@@H](C)C[C@H]2[C@@H]3CCC4=CC(=O)C=C[C@]4(C)[C@@]3(F)[C@@H](O)C[C@@]21C [Clobetasol propionate]
[1]
  normalized GFP fluorescence: -0.000558
[2]
  normalized DsRed fluorescence: 1.15
